About 35 (1%) of roughly 3,300 compounds were called active. Only a sample is shown. Values without a mark were called inactive. No stated cut-off is given here; in the data, active means inhibition above about 11%; inactive means the rest.

Consider 60 compounds from PubChem BioAssay AID743261 (The Scripps Research Institute Molecular Screening Center, 2014).

The target of the assay is 1-phosphatidylinositol 4,5-bisphosphate phosphodiesterase beta-3 (Homo sapiens) (UniProt Q01970). Briefly: retest of human PLCB3 enzyme blockers – biochemical, fluorescence, purified enzyme, confirmation (AID 743261). The settings on record: purified PLC-beta3, fluorogenic substrate fluorescence; at 12.3 µM; hits give high values.
Chain of 1-phosphatidylinositol 4,5-bisphosphate phosphodiesterase beta-3 (Homo sapiens) (Q01970 whole entry, looked up): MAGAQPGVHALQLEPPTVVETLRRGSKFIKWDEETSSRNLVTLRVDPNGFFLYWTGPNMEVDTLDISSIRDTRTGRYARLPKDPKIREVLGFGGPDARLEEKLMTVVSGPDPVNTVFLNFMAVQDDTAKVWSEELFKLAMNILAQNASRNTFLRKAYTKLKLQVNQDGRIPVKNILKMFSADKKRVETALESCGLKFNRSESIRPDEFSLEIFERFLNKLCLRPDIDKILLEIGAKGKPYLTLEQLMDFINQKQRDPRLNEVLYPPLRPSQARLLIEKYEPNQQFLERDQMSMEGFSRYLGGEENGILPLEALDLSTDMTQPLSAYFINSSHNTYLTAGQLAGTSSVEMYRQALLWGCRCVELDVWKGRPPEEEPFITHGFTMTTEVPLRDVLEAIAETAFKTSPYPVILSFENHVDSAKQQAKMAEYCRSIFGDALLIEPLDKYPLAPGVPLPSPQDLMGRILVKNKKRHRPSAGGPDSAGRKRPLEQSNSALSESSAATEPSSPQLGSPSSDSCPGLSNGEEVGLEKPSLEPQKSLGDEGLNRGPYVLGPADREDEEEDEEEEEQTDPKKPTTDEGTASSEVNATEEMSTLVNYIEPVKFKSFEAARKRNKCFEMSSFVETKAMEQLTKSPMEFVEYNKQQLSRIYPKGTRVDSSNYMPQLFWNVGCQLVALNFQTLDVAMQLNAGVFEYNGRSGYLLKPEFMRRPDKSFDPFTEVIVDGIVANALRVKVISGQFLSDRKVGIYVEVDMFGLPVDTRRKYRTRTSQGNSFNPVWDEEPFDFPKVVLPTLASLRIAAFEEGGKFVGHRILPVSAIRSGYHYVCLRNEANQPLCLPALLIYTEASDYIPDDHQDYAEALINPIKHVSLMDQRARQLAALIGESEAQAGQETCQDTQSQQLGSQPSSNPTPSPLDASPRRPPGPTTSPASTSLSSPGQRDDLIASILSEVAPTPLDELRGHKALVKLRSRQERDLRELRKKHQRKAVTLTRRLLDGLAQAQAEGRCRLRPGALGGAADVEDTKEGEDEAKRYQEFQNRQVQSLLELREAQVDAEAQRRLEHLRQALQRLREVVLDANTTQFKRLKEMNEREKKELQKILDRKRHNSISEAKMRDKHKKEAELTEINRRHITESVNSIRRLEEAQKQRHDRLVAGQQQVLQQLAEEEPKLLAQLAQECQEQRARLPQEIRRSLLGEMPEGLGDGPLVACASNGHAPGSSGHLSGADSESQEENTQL
For orientation: inhibition means the change of the read-out against control, counted positive when it falls. As for `O=C1CS(=O)CN1c1ccc(Oc2ccccc2)cc1` (stereo not given), the inhibition is 0.56%.

On to `CC(=O)C1=C(O)C(=O)N(c2cccnc2)C1c1ccc([N+](=O)[O-])cc1` (stereo not given), for which the inhibition was -1.47%.

Take `COCCCN(C(=S)Nc1c(C)cc(C)cc1C)C(C)c1ccncc1` (stereo not given): the inhibition is 3.06%.

Consider `CCCCc1nc2ccccc2c(NC(=O)CN2CCN(C)CC2)c1CCC`, for which the inhibition was -2.31%.

In the case of `CC1(C)CC(=O)C=C(NC2CC(C)(C)NC(C)(C)C2)C1`, the inhibition was 0.58%.

On to `CCCCNc1ccc(C(=O)Nc2cccc(C)n2)cc1[N+](=O)[O-]`, for which the inhibition is -2.68%.

With `O=C(/C=C/c1c(F)cccc1Cl)Nc1nn[nH]n1`, the inhibition is -1.92%.

With `CCOc1ccccc1NC(=O)c1cccnc1`, the inhibition was -4.38%.

With `CN(C(=O)c1ccc(NC(=O)Cc2cccc(NC(=O)C3CCN(C(=O)c4ccccc4)CC3)c2)cc1)C1CC1`, the inhibition was -1%.

As to `O=C1c2ccccc2S(=O)(=O)N1CC(O)Cn1c2ccccc2c2ccccc21` (stereo not given), the inhibition is -0.97%.

As to `Cc1nc(Nc2ccccc2C)c2cnn(C)c2n1`, the inhibition is -0.91%.

Regarding `COC(=O)N(C)C[C@@H]1OCc2cnnn2CCCC(=O)N([C@@H](C)CO)C[C@@H]1C`, the inhibition is -4.12%.

For the compound `COCc1cc(C(C)=O)ccc1OC`, the inhibition was 0.95%.

With `C=CCn1c(SCn2nnc3ccccc3c2=O)nnc1-c1ccc(Cl)cc1`, the inhibition was -0.45%.

With `Cc1cc(NC(=O)c2ccc(F)cc2)ccc1NC(=O)c1ccco1`, the inhibition is 8.74%.

Regarding `O=C(CSc1ccccc1)Nc1cccc(S(=O)(=O)N2CCOCC2)c1`, the inhibition is 4.18%.

Consider `O=C(O)c1ccc(Cn2c(=S)[nH]c3cc(Cl)ccc3c2=O)cc1`, for which the inhibition was -7.23%.

Consider `COc1ccc(/C(C)=N/N2CCOCC2)c(O)c1`, for which the inhibition was -14.9%.

As for `CCCCn1c(SCC(=O)N2CCCC2=O)nc2cc(S(N)(=O)=O)ccc21`, the inhibition was 0.23%.

With `O=C(c1ccc2c(c1)OCO2)N1CCNc2ccccc2C1`, the inhibition is -2.69%.

Regarding `CN(CC(=O)Nc1ccccc1Cl)C(=O)COc1cccc2c1OC(C)(C)C2`, the inhibition was 0.64%.

In the case of `CC(C)(C)c1ccc(C(=O)Nc2cc(Cl)c(Br)cc2C(=O)O)cc1`, the inhibition is -8.39%.

For the compound `COCCNC(=O)C(c1ccc(O)cc1)N(C(=O)CCC(=O)Nc1nccs1)c1ccc(C)cc1` (stereo not given), the inhibition was -0.24%.

`COc1ccc(C(N)c2csc(NC(=O)Nc3cccc(C(F)(F)F)c3)n2)cc1` (stereo not given): the inhibition is 3.1%.

As for `CS(=O)(=O)N(Cc1ccc(Cl)cc1)c1ccc(C(=O)NCCSCc2ccco2)cc1`, the inhibition is 1.86%.

With `Cc1ccc(NC(=S)N(Cc2ccco2)C(C)c2cccs2)cc1` (stereo not given), the inhibition is -0.01%.

With `CCOc1ccccc1C1CC(c2cccc(NS(C)(=O)=O)c2)=NN1C(=O)c1ccccc1` (stereo not given), the inhibition was -3.53%.

Take `Clc1ccc(C2[C@H]3CN(CC4CCCCC4)[C@H](c4ccccc4)C34CC2(c2cccnc2)C4)cn1` (stereo not given in full): the inhibition is -4.05%.

In the case of `CCOc1cccc(-c2nnc3sc(COc4ccc(OC)cc4)nn23)c1`, the inhibition is -3.2%.

As for `O=C1/C(=C\c2ccsc2)NC(=S)N1c1ccccc1`, the inhibition is -5.74%.

Consider `C=CCSC(CC)(CC)C(N)=O`, for which the inhibition was 3.18%.

Take `NC1=CC(=O)C(=O)c2cccnc21`: the inhibition was -2.06%.

Take `C=CCOc1ccccc1/C=N/NC(=O)Cc1ccccc1`: the inhibition is -2.73%.

Consider `O=C(NCc1ccc(F)cc1F)[C@@H]1CCCN1C(=O)[C@@H]1CCCN1C(=O)c1cccc(Cl)c1`, for which the inhibition is -0.65%.

Consider `Cc1ccc(C)c(N2CCN(S(=O)(=O)c3c(C)[nH]c(C)c3C(=O)N3CCCC3)CC2)c1`, for which the inhibition is -5.1%.

`CCc1c(C)n([O-])c2c([n+]1=O)CCCCC2`: the inhibition was -2.11%.

For `CN(CC(=O)NC1CCCCC1)S(=O)(=O)c1ccc(Br)s1`, the inhibition is 3.57%.

For the compound `C=CCOc1ccc(Cl)cc1CNCCCN1CCOCC1`, the inhibition was 1.5%.

As for `CCOc1ccc(NC(=O)[C@H](C)NC(=O)C2CC(=O)N(c3ccc(OC)cc3)C2)cc1` (stereo not given in full), the inhibition is -3.05%.

Regarding `CC(C)Oc1ccc(CC(=O)NNC(=S)Nc2ccc(Br)cc2)cc1`, the inhibition is -6.23%.

As to `O=S1(=O)c2ccc(Br)cc2OC[C@H](Cc2ccccc2)N1Cc1cn(Cc2ccccc2)nn1`, the inhibition is 6.58%.

For `O=c1ccc2c(-c3ccccc3S(=O)(=O)O)c3ccc(O)c(O)c3oc-2c1O`, the inhibition is 21% (active).

With `COc1ccc([N+](=O)[O-])cc1N(CC(O)Cn1nnc2ccccc21)S(=O)(=O)c1ccc(C)cc1` (stereo not given), the inhibition was 3.85%.

In the case of `Cc1cc(NC(=O)CN2C(=O)NC(CC(C)C)C2=O)no1` (stereo not given), the inhibition was 0.1%.

On to `O=C(NCCCN1CCCCC1)C1CC(=O)N(CCc2ccccc2)C1` (stereo not given), for which the inhibition is 1.91%.

For `Cc1nc2ccccc2nc1CC(O)(c1ccccc1)c1ccccc1`, the inhibition was 1.99%.

Turning to `CN(C(=O)c1cccc(NC(=O)Cc2cccc([N+](=O)[O-])c2)c1)C1CCCCC1`, the inhibition is 2.33%.

On to `CCc1c(Nc2ccccc2C)nc(N)[nH]c1=O`, for which the inhibition was 1.95%.

Turning to `CCOc1ccc(OCC)c(NC(=O)CSc2nnc(Cn3cnc4ccccc43)n2C)c1`, the inhibition was 2.61%.

With `Cc1cc(C)c(NC(=O)CN2CCOCCOCCOCCOCC2)c(C)c1`, the inhibition was 0.38%.

With `CNC(=O)n1ccc(C(=O)N2CCCCC2)n1`, the inhibition is -1.25%.

As for `COC(=O)NC1(C(F)(F)F)NC(=O)N(C2CCCCC2)C1=O` (stereo not given), the inhibition was 2.36%.

On to `COc1cc(NC(=O)COC(=O)c2ccc([N+](=O)[O-])s2)cc(OC)c1OC`, for which the inhibition is 2.2%.

Regarding `COc1ccccc1C(=O)Nc1cccc(C(=O)N2CCOCC2)c1`, the inhibition is -1.43%.

As to `CCN(CC)Cc1csc2ccc(Br)cc12`, the inhibition was 0.36%.

For the compound `S=c1[nH]nc(-c2cccnc2)n1/N=C/C(Cl)=C\c1ccccc1`, the inhibition is -5.69%.

For `Nn1cnnc1N/N=C/c1cc([N+](=O)[O-])c(Cl)cc1Cl`, the inhibition was -0.09%.

For `Cc1c(C(=O)c2cccc([N+](=O)[O-])c2)c2ccccn2c1CCC#N`, the inhibition was 6.14%.

As to `COC(=O)CN1C(=O)C(O)=C(C(C)=O)C1c1ccc([N+](=O)[O-])cc1` (stereo not given), the inhibition was 2.66%.

`O=C1NC2(CCCCC2)N=C1c1ccccc1`: the inhibition is -4.41%.
